Bioassay records: PubChem, several laboratories
HSF1 inhib: HSF1 inhibitors in luciferase reporter cells, primary screen, cell-based, NIH3T3, luminescence; NIH3T3-HGL HSE-luciferase, MG132-induced, luminescence 8 h; active compounds read low; activity change, negative = inhibition, % at 7.5 µM (by protocol); 300,000 compounds, 0.77% hits; AID 2098, 2009;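 active means more than half of replicate wells show activity change below -50%, luminescence cut by over half; inconclusive means some wells, but at most half, below -50%; inactive means no replicate well below -50%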;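 further: luciferase reports HSF-1 transcriptional activity via heat shock element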
AI-2 QS modul: Vibrio harveyi AI-2 quorum sensing modulators, primary screen, JMH597 strain, luminescence/OD600 ratio | Vibrio harveyi JMH597 AI-2 luminescence/OD600 ratio, 9 h; active compounds read low; strain lacks LuxN and CqsS sensors; 0 = neutral-control median | activity change, % at 7.5 µM | 300,000 compounds, 0.4% hits | AID 2094, 2009; in the data active means activity change below about -75%, passing the limit was not always enough; inconclusive means no clear call, values can overlap the other calls;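 further: luminescence divided by OD600 gain over 9 h not by final OD600 alone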
FXN GAA850 act: FXN promoter activators, primary screen, cell-based, luciferase luminescence, HEK293 lucGAA850. activation, % at 6 µM. HEK293 lucGAA850 FXN promoter luciferase reporter, 24 h; percent of 10 µM SAHA response. 360,000 compounds, 0.56% hits;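 active means activation above the average of all compounds screened plus 3 SD, cutoff fixed separately per campaign, cut at about 7.5% in these data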
HSP90 refold inh: HSP90 inhibitors, primary screen, cell lysate, luminescence | inhibition, % at 5.6 µM | 290,000 compounds, 0.91% hits | Heat shock protein HSP 90 (rabbit reticulocyte lysate; luciferase refolding) | Rabbit reticulocyte lysate, luciferase refolding luminescence, 3 h;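 active means inhibition above the screen-wide mean plus 3 SD, computed separately per campaign, cut at about 16% in these data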;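 further: inhibitors lower the luminescence because luciferase stays unfolded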
SMARCA2 activ: SMARCA2 (BRM) function activators, primary screen, cell-based, luminescence, high throughput; MG213 cells, MMTV-luciferase reporter, dexamethasone, overnight; activation, % at 9.1 µM; 370,000 compounds, 1% hits; AID 652017, 2013; in the data active means activation above about 7.8%
PG9 Ab binder: binders of HIV-1 gp120 antibody PG9, primary screen, biochemical, TR-FRET | 360,000 compounds, 0.43% hits | TR-FRET gp120-PG9 antibody binding | AID 624416, 2012 | HIV-1 gp120 / PG9 antibody interaction | inhibition, % at 6.7 µM; in the data active means inhibition above about 8.5%
JMH597 growth: Vibrio harveyi growth inhibition, confirmation, counter-screen for AI-2 quorum sensing project, JMH597 strain, OD600 absorbance. growth inhibition, % at 7.5 µM. shares compounds with AI-2 QS modul. 9 h; lacks LuxN and CqsS sensors. 750 compounds, 1% hits;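 active means every replicate shows growth inhibition above 50%; inconclusive means at least half, but not all, replicates pass that cutoff; inactive means fewer than half of replicates pass it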
BB721 const-QS lum: luminescence inhibition in constitutive-on V. harveyi, confirmation, counter-screen for LuxS inhibitor project, strain BB721, luminescence readout; shares compounds with AI-2 QS modul; Vibrio harveyi BB721 luminescence, 9 h; inhibition, % at 7.5 µM; 750 compounds, 95% hits; AID 2727, 2010;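 active means inhibition above about 80% in every replicate, not just on average, limit read from the data; inconclusive means at least half of replicates past the limit, but not all; inactive means fewer than half of replicates past the limit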
BB721 growth rt: growth inhibition of V. harveyi BB721, confirmation, cytotoxicity control for AI-2 quorum sensing inhibitors, strain BB721, absorbance OD600 | Vibrio harveyi BB721 growth, 9 h | 750 compounds, 3% hits | shares compounds with AI-2 QS modul | growth inhibition, % at 7.5 µM;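 active means every replicate shows growth inhibition above 50%; inconclusive means at least half but not all replicates above 50% inhibition; inactive means under half of replicates above 50% inhibition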
AI-2 QS JMH597: Vibrio harveyi AI-2 signaling luminescence modulation – JMH597 strain, confirmation. shares compounds with AI-2 QS modul. Vibrio harveyi JMH597 AI-2 quorum sensing luminescence, 9 h; luxN and CqsS knockout, AI-2 only. inhibition, % at 7.5 µM. 750 compounds, 97% hits. AID 2736, 2010;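 active means every replicate shows more than 75% inhibition of signal versus neutral control wells; inconclusive means half to three quarters of replicates exceed 75% inhibition; inactive means fewer than half of replicates exceed 75% inhibition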
Numbers stand for hits; - = inactive; ? = inconclusive; . = no result given. A selection: hits, their analogues and other compounds. The true share with any hit is near 3.4%.

SMILES	HSF1 inhib	AI-2 QS modul	FXN GAA850 act	HSP90 refold inh	SMARCA2 activ	PG9 Ab binder	JMH597 growth	BB721 const-QS lum	BB721 growth rt	AI-2 QS JMH597
CCOC(=O)N1CCN(c2nc(SC)nc3sc4c(c23)CC(C)(C)OC4)CC1	-	-	-	.	-	-	.	.	.	.
COc1ccc(CC(=O)Nc2ccc(S(=O)(=O)Nc3ncccn3)cc2)cc1	-	-90.9	-	-	-	-	-	93.4	-	96.3
O=C(Cn1cnc2ccccc2c1=O)Nc1ccc(S(=O)(=O)N2CCOCC2)cc1	-	-94	-	-	-	-	-	99	-	99
CCc1ccc(CNc2ccc3c(c2)ncn3C)cc1	-	-91	-	-	-	-	-	96	-	98
COCCNC(=O)C1(C)C=CC2(CCCCC2)N1C(=O)c1ccccc1 (stereo not drawn)	-	-	-	-	-	-	.	.	.	.
Cc1c(C(C)NC(=O)c2cc(COc3cccc4cnccc34)on2)cnn1C (stereo not drawn)	-	-81.1	-	-	-	-	-	80.5	-	87.7
CCOc1ccc(NC(=O)C2CCN(S(=O)(=O)c3cccnc3)CC2)cc1	-	-86	-	-	-	-	-	95	-	97
CCC1(c2ccccc2)NC(=O)N(CC(=O)Nc2ccc(OC)nc2)C1=O (stereo not drawn)	-	-88	-	-	-	-	-	90	-	94
CC1(c2ccccc2)NC(=O)N(CC(=O)Nc2ccc([N+](=O)[O-])cc2)C1=O (stereo not drawn)	-	-89	-	-	-	-	-	97	-	98
O=C(Cn1cnc2ccccc2c1=O)Nc1ccc(S(=O)(=O)N2CCCC2)cc1	-	-97	-	-	-	-	-	100	-	100
OC(c1ccccc1)(c1ccccc1)C1CCN(CCCOc2ccc(C(F)(F)F)cc2)CC1	.	.	.	.	-	-	.	.	.	.
CCC1(c2ccccc2)NC(=O)N(CC(=O)NCc2ccc(C)cc2)C1=O (stereo not drawn)	-	-91	-	-	-	-	-	94	-	97
Oc1oc(-c2ccccc2)nc1C=NCc1ccccc1	-	?	-	-	-	-	-	93	-	95
O=S(=O)(NCc1ccccc1)c1ccc(NC(=S)NCc2ccco2)cc1	-	-97	-	-	-	-	-	100	-	100
CC(C)c1ccc(CNC(=O)CCc2ccccc2)cc1	-	-88.8	-	-	-	-	-	95.8	-	97.2
COCc1cn(-c2ccc3c(c2)[C@]2(CC(=O)N(C)C2c2ccccc2)C(=O)N3CC(C)C)nn1 (stereo partly drawn)	.	.	.	.	-	.	.	.	.	.
O=C(Cn1nnc2ccccc21)Nc1ccc([N+](=O)[O-])cc1	-	-92	-	-	-	-	-	99	-	99
Cc1cccc(-c2cc3c(N=O)c4ccccc4c-3n[nH]2)c1	.	-	-	-	-	-	.	.	.	.
CCOc1ccc(Nc2ccnc3cc(Cl)ccc23)cc1	-	-	-	-	-	-	.	.	.	.
C#CCNC(=O)C[C@H]1C[C@@]2(C(=O)OC)C(=C[C@H](C(C)(C)C)O[C@@H]2C)N(CCC2=CCCCC2)C1=O	.	.	.	.	-	-	.	.	.	.
Clc1ccc(OCCn2cnc(Cl)c2Cl)cc1	-	-84	-	-	-	-	-	88	-	92
Cc1cc(C)cc(NC(=O)CN2C(=O)NC(C)(c3ccccc3)C2=O)c1 (stereo not drawn)	-	-83	-	-	-	-	-	86	-	92
O=C(/C=C/c1cccc(Cl)c1)NCc1cccs1	-	-83	-	-	-	-	-	90	-	91
